Broadly, the AC50 is the concentration at which the activity in the assay is half-maximal.

This passage reports outcome and AC50 results from PubChem BioAssay (EPA / NIEHS).

Several values for one entry are separate records, joined by “and”; a condition that tells them apart may be missing. Equal values may be shown once. Results filed as inconclusive are left out. The source holds several records for some structures; these can differ, active in one and inactive in another. Activity calls are given as the source filed them. The calls were made as follows, unless noted: active = hit-call score of the fitted dose curve at least 0.9, where 1 is the maximum; inactive = score below 0.9.

Assay [1] is described as follows: BSK_BT_PBMCCytotoxicity: PBMC Cytotoxicity Assessment in the BioMAP Diversity Plus: BT Assay (AID 2284225).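 Also: PBMC viability measured by Alamar Blue dye reduction fluorescence.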 The conditions noted are these: primary human B cells with PBMC. The gist of the method:
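75,000 cells/well; cpd 1 h → SEB + TSST-1 (20 ng/mL final each) → 90 h → Alamar Blue 6 h → fluor. 546/580 nm. DMSO = neg. control/baseline.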

Read-out in assay [2]: Secreted IgG (sIgG), gene 3500
The assay can be described thus: BSK_BT_sIgG: BioMAP Diversity Plus: BT Assay for Secreted IgG (sIgG) Biomarker Activity (AID 2284226). To be noted: primary human B cells with PBMC. In a few lines:
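Secreted IgG from a human primary B cell–PBMC co-culture was measured by ELISA 24 hours after dosing, with DMSO defining baseline activity.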

Assay [3] can be described thus: BSK_BT_Bcell_Proliferation: Viability Assessment in the BioMAP Diversity Plus: BT Assay for B cell Proliferation (AID 2284227). The conditions noted are these: primary human B cells with PBMC. In a few lines: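 Human B cell/PBMC co-culture; test chemical added; 72 h; TCA fix (10%), 0.1% SRB stain, A560 for total protein as a proliferation read-out; positive-direction fit vs DMSO baseline.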

Read-out in assay [4]: Interleukin 6 (IL6), IL6 (gene 3569)
The assay can be described thus: BSK_BT_xIL6: BioMAP Diversity Plus: BT Assay for Interleukin 6 (IL6) Biomarker Activity (AID 2284228). To be noted: primary human B cells with PBMC. The gist of the method: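 Chemical added to human B cell/PBMC co-culture → 24 h → supernatant IL-6 by Luminex xMAP → fit vs DMSO baseline, upward direction.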

Read-out in assay [5]: Interleukin 17A (IL17A), IL17A (gene 3605)
The assay can be described thus: BSK_BT_xIL17A: BioMAP Diversity Plus: BT Assay for Interleukin 17A (IL17A) Biomarker Activity (AID 2284229). The conditions noted are these: primary human B cells with PBMC. The gist of the method:
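Chemicals were added to a human B cell and PBMC co-culture. After 24 h, secreted IL-17A was measured with Luminex xMAP. Curves were fitted in the positive direction, with DMSO wells as baseline.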

Read-out in assay [6]: Tumor necrosis factor (Homo sapiens) (UniProt P01375)
The assay can be described thus: BSK_BT_xTNFa: BioMAP Diversity Plus: BT Assay for Tumor necrosis factor alpha (TNF-alpha) Biomarker Activity (AID 2284230). To be noted: primary human B cells with PBMC. In a few lines:
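Read-out: Luminex xMAP quantitation of secreted TNF-alpha from a B cell/PBMC co-culture 24 h after compound addition. Signal analysed relative to DMSO vehicle, positive fitting direction.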

Read-out in assay [7]: Vascular cell adhesion molecule 1 (VCAM1), VCAM1 (gene 7412)
The assay can be described thus: BSK_MyoF_VCAM1: BioMAP Diversity Plus: MyoF Assay for Vascular cell adhesion molecule 1 (VCAM1) Biomarker Activity (AID 2284231). To be noted: primary human lung fibroblasts. In a few lines: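 Steps: fibroblasts from human lung exposed to compound; biomarker quantified by ELISA at 24 h; values analysed for upward change over the DMSO baseline.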

Assay [8] can be described thus: IUF_NPC1_viability_72hr: Viability Assessment at 72 hours in the Leibniz Research Institute for Environmental Medicine (IUF) Neural Progenitor Cell Proliferation Assay (NPC1) (AID 2284209). The gist of the method: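 Each well receives one 0.3 mm progenitor sphere from fetal brain cortex; test chemical is added at plating and left three days. Viability comes from alamar blue fluorescence, multiplexed with LDH and BrdU readouts in the same well.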

The nature of assay [9]: CCTE_Mundy_HCI_Cortical_Synap_Neur_Matur_NeuriteSpotCountPerNeuriteLength: CCTE's Synaptogenesis and Neurite Maturation Assay in rat cortical cells for Neurite Spot Count per Neurite Length, Mundy Lab (AID 2284210). The gist of the method: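 Rat primary cortical cultures, glia arrested with AraC at DIV 5, were dosed with media change at DIV 7 and fixed at DIV 12. Synaptophysin puncta per MAP2-labelled neurite length were quantified by high-content imaging versus DMSO.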

The nature of assay [10]: CCTE_Mundy_HCI_Cortical_NOG_NeuriteLength: CCTE's Neurite Outgrowth Assay in rat cortical cells for Neurite Length, Mundy Lab (AID 2284213). In a few lines: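 Neurite length was read by high-content imaging of βIII-tubulin-labelled neurites in rat primary cortical cultures. Activity was fitted relative to DMSO.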
The nature of assay [11]: CCTE_Mundy_HCI_Cortical_Synap_Neur_Matur_NeuriteLength: CCTE's Synaptogenesis and Neurite Maturation Assay in rat cortical cells for Neurite Length, Mundy Lab (AID 2284214). The gist of the method:
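Neurite length in rat primary cortical cultures is imaged after MAP2, synaptophysin and Hoechst staining. Dosing starts DIV 7, ending DIV 12; DMSO serves as negative control and baseline.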

A short description of assay [12]: CCTE_Mundy_HCI_Cortical_Synap_Neur_Matur_NeuriteSpotCountPerNeuron: CCTE's Synaptogenesis and Neurite Maturation Assay in rat cortical cells for Neurite Spot Count per Neuron Count, Mundy Lab (AID 2284215). The gist of the method: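 Synapse density is scored as synaptophysin spots along neurites per neuron in fixed rat cortical neurons, measured at DIV 12 after chemical dosing at DIV 7. DMSO is the negative control and activity baseline.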

Assay [13] in a line: TAMU_PeakParms_SingleDonor1434_Chronotropy: Texas A&M University (TAMU) 1.5-hr Human Induced Pluripotent Stem Cell (iPSC)-derived Cardiomyocytes Calcium (Ca+2) Flux Assay for Cardiotoxicity: Chronotropy (changes in peak frequency) (AID 2284217). The conditions noted are these: actives raise or lower the signal. The gist of the method: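 Beat rate, as mean Ca2+-flux peak frequency, was read from donor 1434 iPSC cardiomyocytes 90 min after exposure to 0.2–100 uM test chemical (0.5% DMSO). Wells that stopped beating were excluded; EC05 from bidirectional DMSO-referenced fitting.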

Assay [14] in a line: CCTE_Mundy_HCI_Cortical_Synap_Neur_Matur_SynapseCount: CCTE's Synaptogenesis and Neurite Maturation Assay in rat cortical cells for Synapse Count, Mundy Lab (AID 2284218). The gist of the method:
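Synapse count per neuron is measured in rat cortical neurons exposed to chemicals between DIV 7 and DIV 12, with glial growth arrested by AraC at DIV 5. Synaptophysin and MAP2 staining is imaged automatically; activity is fitted relative to DMSO.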

Assay [15] is described as follows: CCTE_Mundy_HCI_hN2_NOG_NeuriteCount: CCTE's Neurite Outgrowth Assay in human hN2 cells for Neurite Count, Mundy Lab (AID 2284219; active = hit-call score of the fitted dose curve at least 0.9, where 1 is the maximum). The gist of the method: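 In this morphology assay, hNP1-derived neurons received test chemical 2 h post-plating and were fixed two days later in warm paraformaldehyde/sucrose containing Hoechst 33342. Neurites, labelled by rabbit anti-βIII-tubulin (1:800) and Alexa Fluor-488 (1:500), were counted automatically.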

Assay [16] can be described thus: CCTE_Mundy_HCI_Cortical_Synap_Neur_Matur_CellBodySpotCount: CCTE's Synaptogenesis and Neurite Maturation Assay in rat cortical cells for Cell Body Spot Count, Mundy Lab (AID 2284223). The gist of the method:
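Synapse number at neuronal cell bodies was quantified as synaptophysin puncta per neuron in rat cortical cultures exposed from DIV 7 to DIV 12. Values were normalised to DMSO.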

A short description of assay [17]: CCTE_Mundy_HCI_hNP1_Pro_ResponderAvgInten: CCTE's Proliferation Assay in human neuroprogenitor cells, Mundy Lab (AID 2284224; active = hit-call score of the fitted dose curve at least 0.9, where 1 is the maximum;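 also: human neural progenitor cells hNP1 derived from WA09 embryonic stem cells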). In a few lines:
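Human neuroprogenitors (hNP1, WA09 lineage) receive test chemical after 40 to 44 hours of attachment. A four-hour BrdU pulse begins twenty hours later, followed by fixation and high content imaging; signal is referenced to DMSO controls.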

Sequence of Tumor necrosis factor (Homo sapiens) (P01375 whole entry, looked up): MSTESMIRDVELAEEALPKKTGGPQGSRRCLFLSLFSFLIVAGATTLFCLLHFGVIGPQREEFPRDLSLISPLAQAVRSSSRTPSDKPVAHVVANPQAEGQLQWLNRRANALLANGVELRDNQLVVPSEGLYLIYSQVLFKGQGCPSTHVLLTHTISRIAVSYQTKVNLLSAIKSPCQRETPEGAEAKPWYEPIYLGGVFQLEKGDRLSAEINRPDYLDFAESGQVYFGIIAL

For the compound `CCc1c(Br)c(Br)c(Br)c(Br)c1Br`, the result in [1], in assay [2], in [3], in assay [4], in [5] and in assay [6] was inactive. Moreover, the AC50 in assay [7] was 20 µM (active).
Take `C=C(C)C(=O)OCC(F)(F)C(F)(F)C(F)(F)C(F)(F)C(F)(F)C(F)(F)C(F)(F)F`: the result in [1], in assay [2], in [3], in assay [4], in assay [5] and in assay [6] was inactive. Further, the result in assay [7] was inactive.
On to `C=C(C)C(=O)OCCC(F)(F)C(F)(F)C(F)(F)C(F)(F)C(F)(C(F)(F)F)C(F)(F)F`, for which the result in assay [1], in assay [2], in [3], in assay [4], in assay [5] and in assay [6] was inactive. In [7], the outcome was inactive.
As to `Oc1ccc(Nc2ccccc2)cc1`, the AC50 is 16.7 µM (active) in [1]; 13.4 µM (active) in assay [2]; 22.5 µM (active) in assay [3]; 20 µM (active) in [4]; 14.3 µM (active) in assay [5]; 30.1 µM (active) in assay [6]. In assay [7], the result was inactive.
For the compound `OCC(F)(F)C(F)(F)C(F)(F)C(F)(F)C(F)(F)C(F)(F)F`, the AC50 is 41 µM (active) in assay [1], 43.9 µM (active) in assay [2], 47.7 µM (active) in assay [3] and 41.2 µM (active) in [6]. Also, the result in assay [1], in assay [2], in [3], in assay [4], in assay [5] and in assay [6] was inactive. Further, in [7], the result was inactive.
Consider `O=P(O)(O)OCCC(F)(F)C(F)(F)C(F)(F)C(F)(F)C(F)(F)C(F)(F)F`, for which the result in [1], in assay [2], in [3], in assay [5], in [6] and in [7] was inactive. Besides, the AC50 in assay [4] is 21.9 µM (active) and 19.9 µM (active); in assay [5] it was 20.2 µM (active).
Take `CCCCNc1ccccc1`: the result in [1], in [2], in assay [3], in [4], in assay [5] and in assay [6] was inactive. Moreover, the result in assay [7] was inactive.
For the compound `CCCCCCCOC(=O)c1ccccc1C(=O)OCCCCCCC`, the outcome in assay [1], in assay [3], in assay [4], in assay [5], in assay [6] and in [7] was inactive. The AC50 in assay [2] is 13.3 µM (active).
As to `OC[C@@H](O)[C@@H](O)[C@H](O)[C@@H](O)CO`, the compound was called inactive in assay [8], in assay [9], in assay [10], in [11], in assay [12] and in assay [13]. Moreover, the outcome in assay [14], in assay [15], in [16] and in [17] was inactive.
Turning to `FC(F)(F)C(F)(F)C(F)(F)C(F)(F)C(F)(F)CCI`, the outcome in assay [1], in [2], in [3], in assay [4], in assay [5] and in assay [6] was inactive. Besides, the outcome in assay [7] was inactive.
Take `FC1CC(F)(F)C(F)(F)C1(F)F` (stereo not drawn): the outcome in [1], in assay [2], in [3], in assay [4], in assay [5] and in assay [6] was inactive. Moreover, the outcome in assay [7] was inactive.
In the case of `CO[Si](OC)(c1ccccc1)c1ccccc1`, the outcome in assay [1], in assay [2], in [3], in assay [4], in assay [5] and in [6] was inactive. The AC50 in assay [7] was 32.8 µM (active).
As to `O=C(O)C(F)(F)C(F)(F)C(F)(F)C(F)(F)F`, the outcome in [1], in [2], in assay [3], in assay [4], in assay [5] and in [6] was inactive. The outcome in [7] was inactive.
Turning to `O=S(=O)(O)C(F)(F)C(F)(F)C(F)(F)C(F)(F)C(F)(F)C(F)(F)C(F)(F)F`, the result in assay [1], in assay [2], in assay [3], in [4], in assay [5] and in assay [6] was inactive. Moreover, in assay [7], the result was inactive.
In the case of `CCCCCCC(C)OC(=O)CCCCC(=O)OC(C)CCCCCC` (stereo not drawn), the result in assay [1], in [2], in assay [3], in [4], in assay [5] and in assay [6] was inactive. In [7], the outcome was inactive.
With `FC(F)(F)C(F)(F)C(F)(F)C(F)(F)C(F)(F)C(F)(F)C(F)(F)C(F)(F)F`, the compound was called inactive in assay [17], in assay [1], in assay [2], in assay [3], in [4] and in assay [5]. In addition, the result in assay [6] and in assay [7] was inactive.
For the compound `FC(F)(F)C(F)(F)C(F)(F)C(F)(F)C(F)(F)C(F)(F)C(F)(F)Br`, the outcome in assay [1], in assay [2], in assay [3], in [4], in [5] and in assay [6] was inactive. Further, in [7], the outcome was inactive.
